Assay results from PubChem BioAssay AID1159580 (chemical genetic matrix, 2015).
Several values for one entry are separate records, joined by “and”; a condition that tells them apart may be missing. Equal values may be shown once. In all, about 5,500 compounds went through this assay and about 2,000 (36%) were called active. Not shown: some 18% with an inconclusive outcome. Cut-off read from the data, not from the text of the source: active = normalized growth mostly below about 0.91 (no sharp cut-off); inconclusive = no clear call, values can overlap the other calls; inactive = mostly above about 0.92. This is one part of the list.

Test: chemical genetic growth profiling, strain panel (AID 1159580);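 note: tested at 20 µM; growth read once vehicle control cultures reached saturation at 30 °C; 1 = growth at the plate median or of vehicle wells; lower values mean less growth of the strain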
Settings: S. cerevisiae deletion strains, growth OD

Measured: normalized growth

O=c1cc(-c2ccccc2)oc2c(O)c(O)ccc12
active: locus YDL192W, strain arf1, stronger effect = lower value 0.88 | locus YDR137W, strain rgp1, stronger effect = lower value 0.664 | locus YJL187C, strain SWE1 (second series), stronger effect = lower value 0.844
inactive: locus YAL021C, strain ccr4, stronger effect = lower value 0.913 | locus YAL026C, strain drs2, stronger effect = lower value 0.977 | locus YAL030W, strain snc1, stronger effect = lower value 0.99 | locus YBL061C, strain skt5, stronger effect = lower value 0.995 | locus YBR009C, strain hhf1, stronger effect = lower value 0.98 | locus YBR021W, strain FUR4, stronger effect = lower value 0.955 | locus YBR023C, strain chs3, stronger effect = lower value 0.997 | locus YBR171W, strain sec66, stronger effect = lower value 0.964 | locus YBR229C, strain ROT2, stronger effect = lower value 0.974 | locus YBR231C, strain swc5, stronger effect = lower value 0.98 | locus YBR279W, strain paf1, stronger effect = lower value 0.99 | locus YCL011C, strain gbp2, stronger effect = lower value 0.984 | locus YCL016C, strain dcc1, stronger effect = lower value 0.98 | locus YCL029C, strain bik1, stronger effect = lower value 0.956 | locus YCL061C, strain MRC1, stronger effect = lower value 0.981 | locus YCL069W, strain vba3, stronger effect = lower value 0.985 | locus YCR088W, strain abp1, stronger effect = lower value 0.991 | locus YDL005C, strain med2, stronger effect = lower value 0.991 | locus YDL035C, strain GPR1, stronger effect = lower value 0.863 | locus YDL040C, strain nat1, stronger effect = lower value 0.992 | locus YDL074C, strain BRE1, stronger effect = lower value 0.808 | locus YDL101C, strain DUN1, stronger effect = lower value 0.948 | locus YDL185W, strain tfp1, stronger effect = lower value 0.972 | locus YDR001C, strain nth1, stronger effect = lower value 0.995 | locus YDR069C, strain doa4, stronger effect = lower value 0.936 | locus YDR101C, strain arx1, stronger effect = lower value 0.973 | locus YDR150W, strain NUM1, stronger effect = lower value 0.984 | locus YDR159W, strain sac3, stronger effect = lower value 0.971 | locus YDR162C, strain NBP2, stronger effect = lower value 0.834 | locus YDR195W, strain ref2 1.03 | locus YDR297W, strain sur2, stronger effect = lower value 0.988 | locus YDR318W, strain mcm21, stronger effect = lower value 0.991 | locus YDR334W, strain swr1, stronger effect = lower value 0.942 | locus YDR335W, strain msn5, stronger effect = lower value 0.979 | locus YDR388W, stronger effect = lower value 0.989 | locus YDR392W, strain spt3, stronger effect = lower value 1 | locus YDR502C, strain sam2, stronger effect = lower value 0.96 | locus YEL003W, strain gim4, stronger effect = lower value 0.983 | locus YEL037C, strain rad23, stronger effect = lower value 0.986 | locus YEL061C, strain CIN8 (second series), stronger effect = lower value 0.99 | locus YEL061C, strain CIN8, stronger effect = lower value 0.978 | locus YER015W, strain faa2, stronger effect = lower value 0.99 | locus YER016W, strain bim1, stronger effect = lower value 0.983 | locus YER110C, stronger effect = lower value 0.962 | locus YER111C, strain swi4, stronger effect = lower value 0.983 | locus YER155C, strain BEM2 (second series), stronger effect = lower value 0.982 | locus YER155C, strain BEM2, stronger effect = lower value 1.02 | locus YER167W, strain BCK2, stronger effect = lower value 1 | locus YFR010W, strain ubp6, stronger effect = lower value 0.944 | locus YGL078C, strain dbp3, stronger effect = lower value 0.98 | locus YGL086W, strain mad1, stronger effect = lower value 0.932 | locus YGL167C, strain pmr1, stronger effect = lower value 0.988 | locus YGL173C, strain kem1, stronger effect = lower value 0.975 | locus YGL227W, strain vid30, stronger effect = lower value 1 | locus YGL240W, strain doc1, stronger effect = lower value 0.956 | locus YGL248W, strain PDE1, stronger effect = lower value 0.923 | locus YGL253W, strain hxk2, stronger effect = lower value 0.99 | locus YGR135W, strain pre9, stronger effect = lower value 0.947 | locus YGR252W, strain gcn5, stronger effect = lower value 0.802 | locus YHR013C, strain ard1, stronger effect = lower value 0.951 | locus YHR027C, strain rpn1, stronger effect = lower value 0.983 | locus YHR030C, strain SLT2, stronger effect = lower value 0.98 and 1.06 | locus YHR079C, strain IRE1 (second series), stronger effect = lower value 0.988 | locus YHR079C, strain IRE1, stronger effect = lower value 1.05 | locus YHR094C, strain hxt1, stronger effect = lower value 0.99 | locus YHR129C, strain ARP1, stronger effect = lower value 0.93 | locus YHR142W, strain chs7, stronger effect = lower value 0.973 | locus YHR200W, strain rpn10, stronger effect = lower value 0.958 | locus YIL066C, strain RNR3, stronger effect = lower value 0.873 | locus YIL073C, strain SPO22, stronger effect = lower value 0.702 | locus YIL125W, strain kgd1, stronger effect = lower value 0.97 | locus YIR030C, strain dcg1, stronger effect = lower value 0.997 | locus YJL092W, strain hpr5, stronger effect = lower value 0.994 | locus YJL095W, strain BCK1 (second series), stronger effect = lower value 0.996 | locus YJL115W, strain asf1, stronger effect = lower value 0.971 | locus YJL129C, strain trk1, stronger effect = lower value 0.912 | locus YJL134W, strain LCB3, stronger effect = lower value 0.986 | locus YJL154C, strain vps35, stronger effect = lower value 0.984 | locus YJL164C, strain tpk1, stronger effect = lower value 0.985 | locus YJL166W, strain qcr8, stronger effect = lower value 0.994 | locus YJL168C, strain set2, stronger effect = lower value 0.981 | locus YJL187C, strain SWE1, stronger effect = lower value 0.975 | locus YJR043C, strain POL32, stronger effect = lower value 0.921
0.733 (active) and 1.08 (inactive): locus YJL095W, strain BCK1, stronger effect = lower value
